MbtI inh – blocks the Mycobacterium tuberculosis siderophore enzyme MbtI. P9WFX0. purified MbtI enzyme, fluorescence intensity read-out. inhibition, % (concentration not given with the values). 0.89% of 100,000 active. AID 493033; in the data active = inhibition mostly above about 56%, no sharp cut-off; inactive = mostly below about 77%
AID504770 – E. coli YBA685 growth inhibition, screen for V. cholerae RctB inhibitors; E. coli YBA685 rctB-dependent plasmid, OD600 growth, 3 h; stronger effect = lower value; z-score (concentration not given with the values); 0.27% of 130,000 active; in the data active = z-score below about -2, passing the limit was not always enough
Mtb MenB inh – inhibitors of Mycobacterium tuberculosis MenB enzyme; P9WNP5; MenB enzyme assay, absorbance read-out; inhibition, % (concentration not given with the values); 0.43% of 100,000 active; in the data active = inhibition above about 21%, passing the limit was not always enough
Target sequence (P9WNP5 whole entry, looked up): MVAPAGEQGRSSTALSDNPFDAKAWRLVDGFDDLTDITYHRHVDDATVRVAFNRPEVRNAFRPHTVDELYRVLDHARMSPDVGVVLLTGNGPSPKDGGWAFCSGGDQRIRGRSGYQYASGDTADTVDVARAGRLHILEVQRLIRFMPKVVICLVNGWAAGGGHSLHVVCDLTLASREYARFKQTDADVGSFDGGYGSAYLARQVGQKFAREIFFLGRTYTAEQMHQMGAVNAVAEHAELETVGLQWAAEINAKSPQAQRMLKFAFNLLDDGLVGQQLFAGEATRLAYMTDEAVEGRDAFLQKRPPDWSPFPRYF
PV pol inh – inhibitors of poliovirus RNA polymerase binding and polymerization; % elongation, % (compound at 16.7 µg/mL); AID 588519; poliovirus polymerase elongation, fluorescence polarization; stronger effect = lower value; P03300; 0.66% of 150,000 active; in the data active = % elongation below about 90%
Starred values were filed as active, the others as inactive; i = inactive; . = not tested or not shown. In the library only some 1.4% were active in any assay of this set; here they are far more common.

SMILES	MbtI inh	AID504770	Mtb MenB inh	PV pol inh
CNC(=O)CSc1nnc(-c2cccc(S(=O)(=O)N3CCCC3)c2)n1-c1ccccc1	-1	-0.25	-3	100
COc1ccc2c(CC(=O)NCC3CCCCC3)coc2c1	-7	0.15	-17	103
CCOC(=O)c1c(NC(=O)c2cc(CC)on2)sc(C)c1C	.	.	.	90*
CC1CN(c2nc(-c3cccs3)cc(C(F)(F)F)c2C#N)CC(C)O1 (stereo unspecified)	.	-0.1	.	.
O=C1Nc2ccccc2/C1=N\N1C(=O)/C(=C/c2ccccc2)N=C1c1ccccc1	.	-1.1	-57	88*
CSC(SC)=C(C#N)S(C)(=O)=O	68*	-1.1	18	101
O=C1C=CC(=NS(=O)(=O)c2cccs2)C=C1	.	-1.2	.	.
CN(C)C(=S)c1nc2ccccc2s1	45	-0.9	-50	99
CC(C)N(C(=O)Cn1c(-c2cccnc2)ccc(C#N)c1=O)C(C)C	13	-2.5	-21	99
O=C(C[C@H]1NC(=O)[C@@H]2CCCN2C1=O)OCc1ccccc1	.	-0.15	-14	103
CC1=C/C(=C/N(C)c2ccccc2)C(=O)S1	28	-0.7	-147	100
CCOC(=O)c1sc(NC(=O)C2c3ccccc3Oc3ccccc32)c(C#N)c1C	.	.	.	76*
Cc1ccc(N2CCN(C(=O)c3cnn(-c4ccc(C)c(C)c4)c3C3CCNCC3)CC2)c(C)c1	.	.	.	74*
CNC(=O)CSc1nnc(-c2ccco2)n1CC1CCCO1 (stereo unspecified)	3	1.4	43*	100
CC(C)NC(=O)CSc1nc2ccccc2s1	30	1.8	-31	105
CCC(=O)NC(c1c(C)[nH]n(-c2ccccc2)c1=O)(C(F)(F)F)C(F)(F)F	.	-3.2*	0	107
CNC(=S)NNc1ncc(C(F)(F)F)cc1Cl	24	-0.25	-4	101
CC(=O)Nc1scc(C)c1-c1nc2ccccc2s1	.	-0.85	.	.
Brc1ccc(NCc2ccco2)cc1	-22	0.2	1	102
O=C(O)c1nc(-c2ccccc2)cc(-c2ccccc2)n1	15	0.65	35*	100
Nc1nc(SC#CC(F)(F)F)ns1	51	-4.9*	-19	85*
O=S(=O)(c1cccc(Cl)c1Cl)N1CCN(c2ncccn2)CC1	4	1.9	-3	106
COc1ccc(C(=O)Nc2nccs2)cc1OC	-4	0	-13	99
Cc1ccc(C(=O)N2CCN(c3ncnc4c3cnn4-c3ccccc3)CC2)cc1	-13	-4.2*	-14	99
CC1CCC(C#N)(N(C)C(=O)CN2CC=C(c3ccccc3)CC2)CC1 (stereo unspecified)	-7	1.2	-21	101
SMILES	MbtI inh	AID504770	Mtb MenB inh	PV pol inh
COc1ccccc1C(=O)CN1CCCCC1C (stereo unspecified)	-2	0.5	-21	107
O=c1[nH]snc1N1CCCCC1	43	-1.7	13	64*
O=c1c(=NO)c(=O)c2ccccc12	16	2.2	-16	32*
Cc1cc(C)n2ncc(/C(N)=N/O)c2n1	.	-0.45	.	.
COC(=O)c1c(-c2cccs2)csc1NC(=O)c1ccc(Br)cc1	.	.	.	66*
CC(=O)N1C(=O)/C(=C2\SC(=S)N(C(C)C(=O)O)C2=O)c2ccccc21 (stereo unspecified)	9	1.7	34*	103
O=C(Nc1ccc2oc(=O)ccc2c1)c1cccc(F)c1	-4	1.1	-24	104
N#CCSc1nc2ccc(Cl)cc2[nH]1	53*	-1.1	3	102
CCN(CC)C(=O)CN1CCN(c2cccc(Cl)c2)CC1	0	-0.1	33*	102
CCCOc1ccc(S(=O)(=O)n2cc(Br)c(=O)[nH]c2=O)cc1	82*	0.2	.	.
N#Cc1ccccc1N1C(=O)c2ccccc2S1(=O)=O	.	-0.7	.	.
CCOc1ccc(-c2nnc(NC(=O)Nc3ccccc3)o2)cc1	-31	-0.6	-5	103
Cc1ccc(C(=O)OCc2ccccc2)cc1NC(=O)c1ccco1	-12	-0.25	-13	101
CC(C)NC(=O)N1CCn2cccc2C1Cc1ccccc1 (stereo unspecified)	18	0.15	7	100
CCn1c(=O)c2sccc2n2c(CCCC(=O)N3CCN(c4ccc(OC)cc4)CC3)nnc12	.	.	.	49*
N#CC(C(=O)CN1CCCCC1)c1ccccc1 (stereo unspecified)	0	1.8	-13	106
CN(C)CCC(=O)c1ccccc1	22	0.5	.	103
NC(=O)c1c(N)sc2c1CCCCC2	32	-1.3	-36	78*
CC(C)(C)NC(=O)c1cnc2n(c1=O)CCS2	0	-0.45	-11	101
CCOc1ccc(S(=O)(=O)N=C2C=CC(=O)C=C2)cc1	93*	-0.9	19	99
O=S(=O)(c1ccc(N2CCC(CNc3nc4ccccc4s3)CC2)cc1)N1CCOCC1	43	1.6	39*	103
C=CCn1c(C2COc3ccccc3O2)n[nH]c1=S (stereo unspecified)	98*	0.65	-22	100
C=CCC1Cc2ccccc2C(C)N1 (stereo unspecified)	4	0.6	.	.
O=C1N(Cc2ccccc2)C(c2ccccc2)C1(F)F (stereo unspecified)	-1	0.75	.	101
O=C(Sc1ccc(Cl)cc1)N1CCOCC1	.	0.7	.	.
SMILES	MbtI inh	AID504770	Mtb MenB inh	PV pol inh
Cc1nc(C(F)(F)F)ccc1C(=O)NCC(O)c1ccccc1 (stereo unspecified)	-15	-0.45	-2	88*
CC(Sc1cccc[n+]1[O-])C(=O)NCC1CCCCC1 (stereo unspecified)	81*	1.4	5	100
O=c1[nH][nH]c(=S)n1C1CCCCC1	57*	0.2	4	102
O=C(O)c1ccccc1CSc1nc2ccccc2[nH]1	56*	0.6	4	96
CCNC(=O)CCOc1cccc(C)c1	0	-0.05	2	52*
CC1=CC(=O)C(N(C)c2ccccc2)=CC1=O	85*	-0.95	.	103
Cc1cc(NCCN2CCCCC2)c2ccc3ccccc3c2n1	i	1.1	-1	69*
CCO/C=C1\C(=O)N(Cc2ccccc2)C(=O)c2ccccc21	-5	1.1	.	62*
Cc1nn(C(C)CN)c(C)c1C (stereo unspecified)	-3	1.9	34*	101
CC1CCN(S(=O)(=O)c2ccc3[nH]c(=O)cc(C(=O)NCCCN4CCOCC4)c3c2)CC1	22	-0.4	-10	99
CC(=O)Nc1nc(-c2ccccc2)[n+](-c2ccccc2)s1	.	-0.55	.	.
O=C1NC(=O)NC(=C/C=C/c2ccc(-c3ccc(Cl)cc3Cl)o2)N1	57*	1.4	-18	102
O=C(Nc1ccc(F)cc1F)c1nc(-c2cccc(F)c2)n2c1CCCCC2	-6	-0.5	-14	103
CCN(CCCNC(=O)c1cc2c(=O)[nH]c3ccc(C)cc3c2s1)Cc1ccccc1	.	.	.	87*
CC(C)NS(=O)(=O)c1ccc(N=Cc2c(O)n(C)c(=O)n(C)c2=O)cc1	32	-3.7*	-19	104
Cc1cc(I)ccc1NC(=O)CC(C)C	2	0.3	3	102
Cc1cc(C)c(C#N)c(Cl)n1	-2	0.15	-32	101
Oc1ccccc1-c1nc(/C=C/c2ccccc2Cl)no1	.	.	.	41*

High-throughput results as filed in PubChem BioAssay.
